Laboratory results taken from PubChem BioAssay AID1839 (Johns Hopkins Ion Channel Center, 2009).
The campaign covered roughly 2,400 compounds. About 220 (9.2%) were called active.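 How the source made its calls: active means signal change above the mean of dofetilide-free buffer controls plus 3 SD, so a positive margin; inactive means the rest.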 Only a selection was taken, and actives are over-represented in it overall.

test: thallium signal changes without hERG – cell-based, CHO-K1 parental line, FluxOR thallium flux, counter-screen for hERG block protection project, confirmation (AID 1839); conditions: CHO-K1 parental cells, FluxOR thallium flux fluorescence; at 10 µM;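 further: compounds applied alone with no dofetilide to cells lacking hERG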

Structure (SMILES)	signal change vs control minus 3*SD hit threshold (margin above threshold, higher = more increase)
CCOC(=O)Cc1csc(NC(=S)NC(=O)c2ccccc2C)n1	-13.6% (inactive)
Cc1ccc(/C=N/NC(=O)c2cc(-c3ccncc3)nc3ccccc23)o1	-58.7% (inactive)
Cc1sc2ncnc(SCC(=O)NC(=O)c3cccn3C)c2c1C	-30.1% (inactive)
CN(C(=S)NC(=O)c1ccc(F)cc1)C1CCCCC1	-31.9% (inactive)
CN(C)/C=C/C(=O)c1ccc(Cl)cc1Cl	-23.8% (inactive)
CCc1c(C)sc(NC(=O)CN2CCN(C(=O)c3ccco3)CC2)c1C(=O)OC	-35.4% (inactive)
CC(NC(=O)c1ccc(Br)cc1)c1ccc2c(c1)CCCC2 (stereo not drawn)	2.4% (active)
C=CCn1c(=S)[nH]c2ccc(Br)cc2c1=O	-17.4% (inactive)
Oc1c(Cl)cc(Cl)cc1/C=N/c1ncn[nH]1	-9.1% (inactive)
C=CCNC(=S)Nc1sc2c(c1C(=O)OCC)CC(C)(CC)OC2 (stereo not drawn)	-1.5% (inactive)
Cc1nnc(NC(=O)CN2CCN(Cc3ccc(F)cc3Cl)CC2)s1	-35.7% (inactive)
COc1ccc(C(=O)CC(=O)C(=O)Nc2ccccc2C(F)(F)F)cc1	-24.1% (inactive)
Cc1ccccc1NC(=S)NC(=O)c1cc(-c2ccccc2)nc2ccccc12	-15.1% (inactive)
CCC(C)n1c(=S)[nH]c2ccccc2c1=O (stereo not drawn)	-5.7% (inactive)
CCCOc1ccc(-c2c(=O)n(O)c3ccccc3[n+]2[O-])cc1	29.7% (active)
CSc1nc2c(c(=O)[nH]1)C(c1ccc(F)cc1)CC(=O)N2 (stereo not drawn)	-36% (inactive)
Oc1c(Cl)cc(Cl)cc1C=Nc1ccc(Br)cc1	12.8% (active)
Cc1ccc(NC(=S)NC(=O)c2ccc(Br)o2)c(C)c1	-19.5% (inactive)
CCCn1c(CC)nc([N+](=O)[O-])c1S(=O)(=O)c1ccccc1	-15.2% (inactive)
Cc1cccc(-n2c(=S)[nH]c3sc4c(c3c2=O)CCc2ccccc2-4)c1	-27.1% (inactive)
COc1ccc(NC(=O)c2ccc(COCC(F)(F)C(F)F)cc2)cc1	-40.3% (inactive)
CCOC(=O)c1c(NS(=O)(=O)Cc2ccccc2)sc2c1CCCC2	-0.7% (inactive)
CC(C)N(Cc1ccccc1)C(=S)NC(=O)C1(C)CC1(Cl)Cl (stereo not drawn)	-9.7% (inactive)
O=S(=O)(NC(=S)NC1CCCCC1)c1ccc(Br)cc1	-9.7% (inactive)
CCOc1ccccc1Nc1nc(-c2sc(C)nc2C)cs1	-38.3% (inactive)
C/C(=N\NC(=O)c1cc2ccccc2cc1O)c1cc2ccccc2o1	50.8% (active)

Structure (SMILES)	signal change vs control minus 3*SD hit threshold (margin above threshold, higher = more increase)
CCCCNC(=S)NNC(=O)c1ccc2c(c1)OCO2	-29.2% (inactive)
S=c1[nH]c(-c2cccs2)cn1-c1ccccc1	-21.8% (inactive)
Cc1cccc(N=Cc2cc(Br)cc(Cl)c2O)c1	3.2% (active)
CC(C)(C)NC(=O)C(=O)NNC(=O)COc1ccc(Br)cc1	6.9% (active)
O=C1C2CC=CCC2C(=O)N1c1ccc(Cc2ccncc2)cc1 (stereo not drawn)	-16% (inactive)
COc1cccc(N=Nc2ccc(O)c3ncccc23)c1	-23.6% (inactive)
Cc1cccc(NC(=S)N/N=C2\CC(C)(C)Oc3ccc(O)cc32)c1	-19.7% (inactive)
COc1cccc2sc(Nc3nnc(-c4ccc(F)cc4)o3)nc12	13.1% (active)
O=C(c1ccccc1)c1nccn1-c1ccc(Cl)nn1	-27.6% (inactive)
CC(=O)c1c(N2CCN(Cc3ccccc3)CC2)[nH]c(-c2ccccc2)nc1=S	-16.4% (inactive)
COc1ccc(-c2csc(NC(=S)NC(=O)c3ccco3)n2)cc1	-14% (inactive)
O=C1C(c2ccccc2)C(c2ccccc2)NC(c2ccccc2)C1c1ccccc1 (stereo not drawn)	-27.2% (inactive)
COc1ccccc1CNC(=O)COC(=O)c1ccccn1	-28.9% (inactive)
COc1nnc(-c2ccc(C)c(S(=O)(=O)NC(C)(C)CO)c2)c2ccccc12	-25.8% (inactive)
CCc1ccc(NC(=O)C(=O)NNC(=O)c2ccc(OC)cc2)cc1	21.6% (active)
Cc1ccc(Nc2nc(-c3cccs3)cs2)nc1	-32.7% (inactive)
COc1ccc(NC(=O)CCN2C(=O)C3C4C=CC(C4)C3C2=O)cc1 (stereo not drawn)	-35% (inactive)
S=C(Nc1ccccc1)Nc1nc2ccccc2n1CCOc1ccccc1	-30.2% (inactive)
Cc1cccc(C(=O)NC(=S)N2CCc3ccccc3C2)c1	-1.3% (inactive)
CCOC(=O)c1sc2ncnc(NCC(c3cccs3)N(C)C)c2c1C (stereo not drawn)	3.3% (active)
COc1ccc(C(=O)CC(=O)C(=O)Nc2ccccc2Cl)cc1	10.1% (active)
COc1ccc(/C=C/C(=O)Nc2ccccc2C(=O)O)cc1	-18.6% (inactive)
CCc1nnc(NC(=O)C2CCCCN2S(=O)(=O)c2ccccc2)s1 (stereo not drawn)	-23% (inactive)
CC(C)NC(=S)N/N=C/c1ccc(C(C)(C)C)cc1	-20.4% (inactive)
CCOc1ccc2nc(/N=C/c3c(C)[nH]n(-c4ccccc4)c3=O)sc2c1	53.3% (active)
Oc1c(Cl)cc(Cl)cc1/C=N/c1nccs1	-6.3% (inactive)

Structure (SMILES)	signal change vs control minus 3*SD hit threshold (margin above threshold, higher = more increase)
C=CCn1c(=S)[nH]c2scc(-c3cccs3)c2c1=O	37.4% (active)
S=C(Nc1ccc(Cl)cc1)c1nc2ccccc2s1	10.2% (active)
CCCOc1ccc(C(=O)NNC(=S)NC(=O)c2ccccc2)cc1	-44.9% (inactive)
Cc1cc(C)c(NC(=O)C2CC3CCC2C3)c(C)c1 (stereo not drawn)	-16.2% (inactive)
Cc1ccc(C(C)NC(=S)NC2CCCCC2)cc1C (stereo not drawn)	1% (active)
CCCCCN(C(=O)CCC(=O)OCC(=O)N(C)C1CCCCC1)c1c(N)n(CCCC)c(=O)[nH]c1=O	-20.9% (inactive)
COc1ccccc1/C=C1\SC(=S)N(NS(=O)(=O)c2ccc(C)cc2)C1=O	-41.8% (inactive)
CC(NC(=O)CCCn1cc([N+](=O)[O-])cn1)c1ccccc1 (stereo not drawn)	-29.8% (inactive)
CC(=O)c1c(C)c2c(n1CCN(C)C)CCCC2	-15.9% (inactive)
COc1ccc(-c2cc(C(F)(F)F)nc(SCC(=O)NCc3cccs3)n2)cc1	-17.2% (inactive)
CSc1nc2c(c(=O)[nH]1)C(c1ccc(Br)cc1)CC(=O)N2 (stereo not drawn)	-22.1% (inactive)
CCOC(=O)C1=C(c2ccccc2)NC(=O)NC1c1ccc(O)c(Cl)c1 (stereo not drawn)	-23.2% (inactive)
CCOc1ccc(C(C)NC(=S)NC2CCCCC2)cc1 (stereo not drawn)	-15.5% (inactive)
NS(=O)(=O)c1ccc(NC(=S)NCc2cccs2)cc1	-30.2% (inactive)
CCOC(=O)c1sc(NC(=S)NC(=O)c2ccccc2)nc1C	-3.4% (inactive)
CCOc1cc(Br)c(C(=O)O)cc1OC	-30.9% (inactive)
N=C1S/C(=C\c2ccc(-c3cccc(Cl)c3)o2)C(=O)N1c1nccs1	-18.8% (inactive)
S=c1[nH]c(-c2ccc(Cl)cc2)cs1	61.6% (active)
C=CCN(CC=C)C(=S)NC(=O)c1ccc([N+](=O)[O-])cc1	-16.4% (inactive)
CCOC(=O)C1C(c2ccccc2)C(C(=O)OCC)C1c1ccccc1 (stereo not drawn)	-27.3% (inactive)
O=C(Cc1cccs1)Nn1c(Cc2cccs2)nc2ccccc2c1=O	-15.1% (inactive)
Cc1ccccc1C(=O)Nc1nc(=S)ss1	9.5% (active)
COc1ccc(S(=O)(=O)Nc2ccc(Cl)cn2)c(C)c1C	-32.2% (inactive)
COc1ccc2nc(N=Nc3c(O)ccc4ccccc34)sc2c1	1.7% (active)
O=c1c2ccccc2[nH]c(=S)n1CCC1=CCCCC1	3% (active)
C=CCn1c(=S)[nH]c2sc3c(c2c1=O)CCCC3	3.6% (active)

Structure (SMILES)	signal change vs control minus 3*SD hit threshold (margin above threshold, higher = more increase)
Cc1cccc(NC(=O)CN2C(=O)S/C(=C\c3cccn3-c3cccc(C(=O)O)c3)C2=O)c1	-27.2% (inactive)
Oc1c(Cl)cc(CN2CCCCC2)c2cccnc12	-25.2% (inactive)
O=C(O)c1ccc(S(=O)(=O)/N=C2\C=C(Nc3ccccc3F)C(=O)c3ccccc32)cc1	-14.9% (inactive)
C=CCn1c(=S)[nH]c2scc(-c3ccc(C)o3)c2c1=O	27.1% (active)
Cc1cccc(NC(=S)c2nc3ccccc3s2)c1	-28.6% (inactive)
O=C(CCN1C(=O)/C(=C\C=C\c2ccccc2)SC1=S)Nc1cccc(C(=O)O)c1	-27.2% (inactive)
O=C(Nc1nc2c(Br)cc(Br)cc2c(=O)s1)C1CCC1	-21% (inactive)
CCOC(=O)c1c(C)[nH]c(C)c1S(=O)(=O)N1CCCCC1	-27.3% (inactive)
CCn1c(=S)[nH]c2sc3c(c2c1=O)CCCC3	8.5% (active)
CCOc1ccc2nc(N3C(=O)/C(=C/c4ccc(Cl)cc4)NC3=S)sc2c1	-25% (inactive)
Cc1cc2c(cc(C(=O)OC(C(=O)NCc3ccco3)C(C)C)n2C)o1 (stereo not drawn)	-12.7% (inactive)
C/C(=N\NC(N)=S)c1ccncc1	-26.5% (inactive)
CCN(CC)C(=S)NC(=O)c1ccc(F)cc1	-15.9% (inactive)
O=C(c1c(O)c2ccccc2oc1=O)C1CCCCC1	-22% (inactive)
COc1cc(C(=O)Nc2ccc(O)cc2C(=O)O)ccc1OC(C)=O	-19.9% (inactive)
COC(=O)c1sccc1NC(=S)NCc1ccc(Cl)cc1	-22.4% (inactive)
COCCCn1c(=S)[nH]c2c(sc3ccccc32)c1=O	-36.9% (inactive)
COc1ccc(NC(=O)C(=O)NNC(=O)COc2ccc(Cl)cc2)c(OC)c1	-0.4% (inactive)
CC(C)n1c(=S)[nH]c2scc(-c3cccs3)c2c1=O	28.9% (active)
Cc1ccc(C)c2sc(NC(=O)c3nc4ccccc4s3)nc12	-20.2% (inactive)
CN(C)c1ccc(C(CNS(=O)(=O)c2ccc([N+](=O)[O-])cc2)N2CCCC2)cc1 (stereo not drawn)	-29% (inactive)
CC(C)OC(=O)c1c2nc3ccccc3nc2n2c1[nH]c(=O)c1ccccc12	29.4% (active)
CSc1nc(C)c(Cc2ccccc2)c(=O)[nH]1	-30.6% (inactive)
O=[N+]([O-])c1ccc(Nc2ccccc2F)nc1	-20.1% (inactive)
C=CCNC(=O)c1onc(CSc2ccc(OC)cc2)c1C(=O)O	-35.4% (inactive)
